Experimental findings from PubChem BioAssay (EPA / NIEHS) are described below.

Calls of active or inactive are those of the source. Rule for the calls: active = hit-call score of the fitted dose curve at least 0.9, where 1 is the maximum; inactive = score below 0.9.

Read-out in this assay: X-box binding protein 1 (XBP1), XBP1 (gene 7494)
In words: LTEA_HepaRG_XBP1: Life Technologies and Expression Analysis (LTEA) Assay for X-box binding protein 1 (XBP1) using HepaRG (AID 2283540). The settings on record: mRNA level, 48 h; actives raise or lower the signal. The protocol: LTEA_HepaRG is a cell based, multiplexed-readout assay that uses HepaRG, a human liver cell line, with measurements taken at 48 hours after chemical dosing on a 96-well plate.LTEA_HepaRG_XBP1 is one of 102 assay component(s) measured in the LTEA HepaRG cell culture assay. It is a marker of Diseases associated with XBP1 including Major Affective Disorder 7 and Bipolar Disorder.Data from the assay component LTEA_HepaRG_XBP1 was analyzed into 1 endpoint. This assay endpoint, LTEA_HepaRG_XBP1, was analyzed with bidirectional fitting relative to DMSO as the negative control and baseline of activity. Using a type of inducible reporter, measures of mRNA induction for gain or loss-of-signal activity can be used to understand regulation of transcription factor activity. To generalize the intended target to other relatable targets, this assay endpoint is annotated to the dna binding intended target family, where the subfamily is basic leucine zipper.
A total of 1060 chemcials from the ToxCast library were tested in eight-point concentration-response experiments. Cell culture and cytotoxicity assays were conducted at Thermo Fisher Scientific's Custom Services facility (Madison, WI). A single lot of human HepaRG cells (Thermo Fisher Scientific, Frederick, MD) was used for the cell culture experiments. 96-well format collagen type I coated plates of human HepaRG cells were prepared using established methods. Briefly, cryopreserved HepaRG cells were thawed, plated at a density of approximately 100,000 cells/well in HepaRG Thaw, Plate, and General Purpose media (HPRG770, Thermo Fisher Scientific), and incubated for 48 hours. 0.5% DMSO was selected as vehicle control to balance the requisite need of DMSO in HepaRG cultures to maintain differentiation (for example, baseline metabolism, proportions of hepatocytes vs. cholangiocytes), while enabling further hepatic receptor pathway activation (for example, PXR and CAR) in response to chemical exposure. 48 hours after plating, the culture medium was replaced with HepaRG Serum-Free Incudtion Media. Cells were exposed to each test chemical in duplicate and maintained in CO2 incubators for another 48 hours. Chemical plates were thawed to room temperature and 200x concentrations of treatment groups were prepared. 8-point conentration-reponse curves were made with the highest exposure at 100 uM, followed by half-log dilutions, all in 0.5% DMSO. Each test plate contained variouse controls, induction positive controls (1mM phenobarbital), cytotoxicity positive controls ([…] aflatoxin B1), vehicle controls (0.5% DMSO), and total lysis controls (0.5% DMSO). Cell morphology images were taken using an Essen IncuCyte FLR automated microscope, with six 96-well plates imaged in about 24 minutes. Images were captured and exported and JPEG files. Spent culture media was transfered to black-well plates for the LDH assay, and remaining media was sorted at -80 C for later use. Cells were treated with RLT buffer and frozen until shipped for gene expression analysis. Total RNA was isolated from the cell suspension in 75 uL of Buffer RLT (Qiagen, Germantown, MD 20874) by Quintiles/Expression Analysis (Durham, NC) using a custom isolation procedure. Total RNA from each plate well was transferred to a preamplification plate. Fluidigm's 96.96 Dynamic ArrayTM (Fluidigm, Amsterdam, the Netherlands) technology was used for gene expression analyses by quantitative reverse transcription polymerase chain reaction (qRT-PCR, performed by Quintiles/Expression Analysis, Durham, NC)89. Standard TaqManTM Assays (Applied Biosystems/ThermoFisher Scientific, Foster City, CA) were used to assess the expression of 93 genes selected based on their selectivity and sensitivity to important hepatic receptors known to be modulated by environmental chemicals; importance in human hepatocyte functionality; and hepatotoxicity. […]
On to `CCOP(=S)(OCC)Oc1nc(Cl)c(Cl)cc1Cl`, for which the compound was called inactive.

`CN(C)N=O`: the result was inactive.

As for `O=C(O)C(Cl)(Cl)Cl`, the compound was classed as inactive.

Take `O=C(O)C(F)(F)C(F)(F)C(F)(F)C(F)(F)C(F)(F)C(F)(F)C(F)(F)C(F)(F)C(F)(F)C(F)(F)F`: the compound was classed as inactive.

Take `O=C(Nc1ccc2[nH]ccc2c1)c1cc2cc(F)ccc2n1Cc1cccc(F)c1`: the compound was called inactive.

`CCC(=O)C(CC(C)N(C)C)(c1ccccc1)c1ccccc1` (stereo unspecified): the result was inactive.

As to `CC(C)(c1ccccc1)c1ccc(O)c(C(C)(C)c2ccccc2)c1`, the compound was called inactive.

As to `CC(=O)[O][Hg][c]1ccccc1`, the concentration at half-maximal activity (AC50) – broadly, the midpoint of the concentration-response curve, whichever way the signal moves – is 11.6 µM (active).

For `CCN1CCC2(CC1)COc1cc3c(cc12)N(C(=O)c1ccc(-c2ccc(-c4nnc(C)o4)cc2C)cc1)CC3`, the AC50 is 27.4 µM (active).

Regarding `O=C(O)C(F)(F)C(F)(F)C(F)(F)C(F)(F)C(F)(F)C(F)(F)F`, the compound was classed as inactive.

For `NC(=O)O`, the compound was classed as inactive.

`C=CC(=O)OCCCCCC(C)C`: the outcome was inactive.

Consider `C[C@@H]1C[C@@H]([C@H](O)CC2CC(=O)NC(=O)C2)C(=O)[C@@H](C)C1`, for which the AC50 was 16.7 µM (active).

As to `COc1cc(-c2ccc(N)c(OC)c2)ccc1N`, the outcome was inactive.

For the compound `Oc1cccc2cccnc12`, the outcome was inactive.

As to `O=C1C2(Cl)C3(Cl)C4(Cl)C(Cl)(Cl)C5(Cl)C3(Cl)C1(Cl)C5(Cl)C24Cl` (stereo unspecified), the AC50 was 92.4 µM (active).

On to `CC12CC1(C)C(=O)N(c1cc(Cl)cc(Cl)c1)C2=O` (stereo unspecified), for which the call was inactive.

Take `O=c1[nH]c(=O)[nH]c(=O)[nH]1`: the outcome was inactive.

As for `C[C@]12CCC(=O)C[C@@H]1CC[C@@H]1[C@@H]2CC[C@]2(C)[C@@H](O)CC[C@@H]12`, the compound was classed as inactive.

With `CCOP(=S)(OCC)SCSP(=S)(OCC)OCC`, the concentration at half-maximal activity (AC50) is 0.245 µM (active).

`CC(C)(OO)c1ccccc1`: the result was inactive.

For the compound `C=C(C)C(=O)[O][Sn]([CH2]CCC)([CH2]CCC)[CH2]CCC`, the result was inactive.

On to `CC(C)(C)c1cc(O)ccc1O`, for which the compound was called inactive.

Take `Cc1ccccc1N`: the compound was classed as inactive.

On to `CCCCCCCCc1ccc(O)cc1`, for which the compound was called inactive.

`Cn1sc(Cl)cc1=O`: the result was inactive.

In the case of `CC(C)(C)CC(C)(C)c1ccc(O)cc1`, the compound was classed as inactive.

Regarding `ClC1(Cl)C2(Cl)C3(Cl)C4(Cl)C(Cl)(Cl)C5(Cl)C3(Cl)C1(Cl)C5(Cl)C24Cl` (stereo unspecified), the compound was called inactive.

Consider `CCC(C)(C)c1ccc(O)c(C(C)(C)CC)c1`, for which the compound was called inactive.

`O=[N+]([O-])c1ccc(O)c([N+](=O)[O-])c1`: the AC50 is 13.2 µM (active).

On to `ClCC(Cl)CCl`, for which the compound was classed as inactive.
